In PubChem BioAssay:

Molecular target: Fibroblast growth factor 10 (Homo sapiens) (UniProt O15520)
Assay: compounds binding fibroblast growth factor 10 – biochemical, small-molecule microarray, 635 nm fluorescence, primary screen (AID 1102)
Settings: FGF10 binding, fluorescence 635 nm, higher = more signal

Sequence of Fibroblast growth factor 10 (Homo sapiens) (O15520 whole entry, looked up): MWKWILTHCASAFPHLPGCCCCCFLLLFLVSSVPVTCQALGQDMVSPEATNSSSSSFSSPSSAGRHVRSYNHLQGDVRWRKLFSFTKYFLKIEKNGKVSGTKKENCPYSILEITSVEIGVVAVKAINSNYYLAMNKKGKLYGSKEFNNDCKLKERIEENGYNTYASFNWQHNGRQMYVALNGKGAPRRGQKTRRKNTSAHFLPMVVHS

Row | SMILES | composite z-score
1 | COc1cc(CO)cc(I)c1O[C@H]1C=C(C(=O)NCCO)C[C@@H](N(C(=O)c2cc3ccccc3oc2=O)C2CCCCCC2)[C@@H]1O | 0.968
2 | O=C1C2C=CC(C(O)C=Cc3ccc([N+](=O)[O-])cc3)N(n3cnnc3)C2C(=O)N1Cc1ccccc1 (stereo unspecified) | 0.466
3 | COCCOC(=O)N1C(=O)[C@@]2(c3ccccc31)[C@H](C(=O)N1CCc3cc(OC)c(OC)cc3C1)[C@H]1C(=O)O[C@H](c3ccccc3)[C@H](c3ccccc3)N1[C@@H]2c1ccc(O)cc1 | 0.375
4 | C#CCN(C/C=C/c1ccccc1)[C@H](CO)c1ccccc1 | 0.0797
5 | O=C1OCCC=C[C@H]2OC34C=CCN(c5ccc(Cl)cc5)C(=O)[C@H]3N(CCCO)C(=O)[C@@H]4C12 (stereo partly specified) | 0.0364
6 | CCCCC(O)C1C=CC2C(=O)N(C)C(=O)C2N1N1CCCCC1 (stereo unspecified) | 0.546
7 | COc1cc2c(cc1OC)CN(C(=O)[C@H]1[C@@H]3C(=O)O[C@@H](c4ccccc4)[C@@H](c4ccccc4)N3[C@@H](c3ccccc3OCCO)[C@]13C(=O)Nc1ccc(C#CCCO)cc13)CC2 | 0.786
8 | COCCCNC(=O)[C@@]1(Cc2ccccc2)N=C(c2ccc(OCCCO)cc2)O[C@H]1c1ccccc1CN=[N+]=[N-] | 0.807
9 | CC(C)Cc1ccc(CN2CC[C@@H](N)C2)cc1 | -1.16
10 | C[N+](C)(C)CCCC[C@@H]1NC(=O)[C@H]2C[C@@H](C(=O)NCCCCCCNC(=O)CS)[C@@H](c3ccc(O)cc3)N2C1=O | -0.347
11 | COc1ccc(C#Cc2ccc3c(c2)[C@]2(C(=O)N3)[C@H](c3ccc(O)cc3)N3[C@H](c4ccccc4)[C@H](c4ccccc4)OC(=O)[C@H]3[C@@H]2C(=O)N2CCc3cc(OC)c(OC)cc3C2)cc1 | 0.768
